In PubChem BioAssay:
Values joined by “and” are separate entries in the source; they are usually repeats but may differ in a detail not shown here. Equal values may be shown once. Active and inactive are the calls of the source. Unless noted, the rule behind the calls is not given here.

Columns and labels:
[1] = compounds altering circadian rhythm period length – cell-based, LOPAC library, luminescence reporter (AID 2774); conditions: circadian reporter cells, at 7 µM, actives lie on both sides;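 note: values are relative to mean of DMSO wells on each plate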
[2] = compounds altering viability of human ES cells (AID 493140); conditions: human embryonic stem cell survival screen; stronger effect = higher value;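 note: cells exposed to compounds for four days before counting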
[3] = tested on: Hepatitis C virus NS3 helicase; test: blockers of NS3h binding to ssDNA – biochemical, fluorescence polarization, LOPAC1280 library, primary screen (AID 687035; in the data active = inhibition above about 37%); conditions: Purified HCV NS3 helicase, Cy5-dT15 ssDNA binding fluorescence polarization; stronger effect = higher value; concentration not given here
[4] = compounds altering Cy5-DNA-NS3h complex signal – biochemical, LOPAC1280, artefact control for HCV NS3 helicase inhibitor project (AID 687037); conditions: Cy5-DNA-NS3h complex fluorescence interference counterscreen
[5] = viability loss with induced miR-34 in A549 – imaging, A549 dox-inducible miR-34, nuclei and caspase counts, primary screen (AID 1347080;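 active = compounds whose cell count with miR-34 switched on is under 0.7 times the count with it off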); conditions: A549 miR-34 inducible, Hoechst nuclei count, 48 h
[6] = chitosan synthesis blockers in C. neoformans – flow cytometry, Cibacron Brilliant Red staining (AID 1347148); conditions: Cryptococcus neoformans chitosan, stronger effect = lower value; at 10 µM unless noted;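 note: compound exposure lasted three days at 37 degrees C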
[7] = MELAS cybrid and Rieske KO viability enhancers – cell-based, MELAS cybrids, Rieske KO mouse fibroblasts, CellTiter-Glo, primary screen (AID 1508586;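 active = mean z-score across replicates of 1.96 or higher in either the MELAS or the Rieske mutant cell line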;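 note: z relative to plate mean and SD of compound and empty wells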); conditions: low glucose
[8] = blockers of cellular phospholipid synthesis – cell-based, LOPAC library, screen 4, primary screen (AID 1347384); conditions: animal cells, phospholipid biosynthesis inhibition screen; at 10 µM
[9] = galactose survival enhancers in mitochondrial complex I cybrids – cell-based, galactose medium, ATP luminescence, primary screen (AID 1645843;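 active = z-score of at least 1.8 in each of two replicates, scored against plate mean and spread of sample wells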;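 note: positive z means more ATP and so rescue of galactose-driven cybrid death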); conditions: complex I mutant cybrid cells, 72 h, stronger effect = higher value
[10] = stronger effect = lower value, cell number ratio, induced over uninduced
[11] = measured here: relative caspase fold change +Dox/-Dox
[12] = measured here: total cells with miR-34 induction, stronger effect = lower value
[13] = measured here: total cells without miR-34 induction

## CCCCC/C=C\CC(O)/C=C/c1cccc(CC(O)CCCCO)n1 (stereo not given)
[1]
  period change: 0.025 h (inactive)
[2]
  survival: 97.4 (inactive)
[3]
  inhibition: -1% (inactive)
[4]
  fluorescence ratio (interference): 0.9 (inactive)
[5]; [10]
  fold change: 0.988 (inactive)
[5]; [11]
  fold change: 1.4
[5]; [12]
  cell count: 5690
[5]; [13]
  cell count: 5760
[6]
  fold fluorescence: 3.69 [at 1 µM] (inactive)

## CC/C=C\C/C=C\C/C=C\CCCCCCCCCCCC(=O)O
[2]
  survival: 81.8 (inactive)
[5]; [10]
  fold change: 0.989 (inactive)
[5]; [11]
  fold change: 0.936
[5]; [12]
  cell count: 5970
[5]; [13]
  cell count: 6030
[6]
  fold fluorescence: 4.89 (inactive)

## CCCCC[C@H](O)/C=C/C=C\C=C\C=C\[C@@H](O)[C@@H](O)CCCC(=O)O
[2]
  survival: 89.1 (inactive)
[5]; [10]
  fold change: 0.912 (inactive)
[5]; [11]
  fold change: 1.26
[5]; [12]
  cell count: 5670
[5]; [13]
  cell count: 6220
[6]
  fold fluorescence: 4.45 [at 1 µM] (inactive)

## CCCCC[C@H](O)/C=C/C=C\C/C=C\C/C=C\CCCC(=O)O
[2]
  survival: 53.7 (inactive)
[5]; [10]
  fold change: 1.03 (inactive)
[5]; [11]
  fold change: 1.58
[5]; [12]
  cell count: 5880
[5]; [13]
  cell count: 5700
[6]
  fold fluorescence: 4.64 [at 1 µM] (inactive)

## CCCCC/C=C\C/C=C\C/C=C\CC1OC1CCCC(=O)O (stereo not given)
[2]
  survival: 114 (inactive)
[5]; [10]
  fold change: 0.939 (inactive)
[5]; [11]
  fold change: 1.34
[5]; [12]
  cell count: 5900
[5]; [13]
  cell count: 6280
[6]
  fold fluorescence: 4.93 [at 1 µM] (inactive)

## CCCCC/C=C\C/C=C\C/C=C\C/C=C\CCCC(=O)O[C@@H](CO)COC(=O)CCCCCCCCCCCCCCCCC
[2]
  survival: 92.4 (inactive)
[5]; [10]
  fold change: 0.967 (inactive)
[5]; [11]
  fold change: 1.14
[5]; [12]
  cell count: 5940
[5]; [13]
  cell count: 6140
[6]
  fold fluorescence: 5.53 (inactive)

## CCCC(=O)Nc1nc2c(ncn2C2O[C@H]3COP(=O)(O)O[C@@H]3[C@@H]2OC(=O)CCC)c(=O)[nH]1 (stereo not given in full)
[5]; [10]
  fold change: 1.02 (inactive)
[5]; [11]
  fold change: 0.664
[5]; [12]
  cell count: 5430
[5]; [13]
  cell count: 5330
[6]
  fold fluorescence: 6.9 [at 103 µM] (inactive)

## CCOC(=O)C1OC1C(=O)NC(CC(C)C)C(=O)NCCC(C)C (stereo not given)
[5]; [10]
  fold change: 0.903 (inactive)
[5]; [11]
  fold change: 0.67
[5]; [12]
  cell count: 8060
[5]; [13]
  cell count: 8930
[6]
  fold fluorescence: 5.77 [at 146 µM] (inactive)
[7]; MELAS cybrid survival, CellTiter-Glo 48 h, stronger effect = higher value
  z-score: -0.522 (inactive)
[7]; Rieske KO mouse fibroblast survival, CellTiter-Glo 72 h
  z-score: -1.31

## c1ccc(CN(CCN(Cc2ccccn2)Cc2ccccn2)Cc2ccccn2)nc1
[5]; [10]
  fold change: 0.775 (inactive)
[5]; [11]
  fold change: 2.99
[5]; [12]
  cell count: 418
[5]; [13]
  cell count: 538
[6]
  fold fluorescence: 9.33 [at 117.8 µM] (inactive)

## CC12C=CC(=O)C=C1CCC1C2=CCC2(C)C1CC[C@@H]2C(=O)CN1CCN(c2cc(N3CCCC3)nc(N3CCCC3)n2)CC1 (stereo not given in full)
[5]; [10]
  fold change: 0.969 (inactive)
[5]; [11]
  fold change: 1.43
[5]; [12]
  cell count: 4330
[5]; [13]
  cell count: 4470
[6]
  fold fluorescence: 7.93 [at 81.9 µM] (inactive)

## CCCCC/C=C\C[C@H](O)/C=C/C=C\C/C=C\CCCC(=O)O
[2]
  survival: 93.5 (inactive)
[5]; [10]
  fold change: 0.969 (inactive)
[5]; [11]
  fold change: 1.13
[5]; [12]
  cell count: 5180
[5]; [13]
  cell count: 5340
[6]
  fold fluorescence: 4.99 [at 1 µM] (inactive) and 5.6 [at 1 µM] (inactive)

## CCCCC/C=C\CC1OC1CCCCCCCC(=O)O (stereo not given)
[2]
  survival: 79.6 (inactive)
[5]; [10]
  fold change: 0.903 (inactive)
[5]; [11]
  fold change: 1.25
[5]; [12]
  cell count: 5290
[5]; [13]
  cell count: 5850
[6]
  fold fluorescence: 2.8 [at 1 µM] (inactive)

## CCCCC/C=C\C/C=C\C/C=C\C=C\C(=O)CCCC(=O)O
[2]
  survival: 84.8 (inactive)
[5]; [10]
  fold change: 0.886 (inactive)
[5]; [11]
  fold change: 1.22
[5]; [12]
  cell count: 5820
[5]; [13]
  cell count: 6560
[6]
  fold fluorescence: 3.82 [at 1 µM] (inactive)

## O=C(O)c1cc(N(Cc2ccccc2O)Cc2cc(O)ccc2O)ccc1O
[2]
  survival: 94.2 (inactive)
[5]; [10]
  fold change: 0.907 (inactive)
[5]; [11]
  fold change: 1.1
[5]; [12]
  cell count: 5160
[5]; [13]
  cell count: 5680
[6]
  fold fluorescence: 4.34 [at 131.1 µM] (inactive)

## CCCCCCCCCCCCCCCC(=O)N[C@H](CN1CCOCC1)[C@H](O)c1ccccc1
[2]
  survival: 83.7 (inactive)
[5]; [10]
  fold change: 1 (inactive)
[5]; [11]
  fold change: 1.57
[5]; [12]
  cell count: 5590
[5]; [13]
  cell count: 5590
[6]
  fold fluorescence: 5.42 (inactive)

## CCCCCCCCCC(=O)OC[C@H](CO)OC(=O)CCCCCCCCC
[5]; [10]
  fold change: 0.939 (inactive)
[5]; [11]
  fold change: 0.854
[5]; [12]
  cell count: 5260
[5]; [13]
  cell count: 5600
[6]
  fold fluorescence: 7.36 (inactive)

## CCCCCCCCCCCCCCC[C@H](O)[C@H](N)CO
[1]
  period change: -0.08 h (inactive)
[3]
  inhibition: 4% (inactive)
[4]
  fluorescence ratio (interference): 0.9 (inactive)
[5]; [10]
  fold change: 0.911 (inactive)
[5]; [11]
  fold change: 1.55
[5]; [12]
  cell count: 1060
[5]; [13]
  cell count: 1170
[6]
  fold fluorescence: 8.12 (inactive)
[8]
  outcome: inactive
[9]
  z-score: -0.39 (inactive)

## CCCCC/C=C\CC1OC1C/C=C\C/C=C\CCCC(=O)O (stereo not given)
[2]
  survival: 104 (inactive)
[5]; [10]
  fold change: 1.05 (inactive)
[5]; [11]
  fold change: 1.1
[5]; [12]
  cell count: 5770
[5]; [13]
  cell count: 5500
[6]
  fold fluorescence: 6.17 [at 1 µM] (inactive)

## COC(=O)[C@@H](N)CSC/C=C(\C)CC/C=C(\C)CCC=C(C)C
[2]
  survival: 74.2 (inactive)
[5]; [10]
  fold change: 0.927 (inactive)
[5]; [11]
  fold change: 1.37
[5]; [12]
  cell count: 6060
[5]; [13]
  cell count: 6540
[6]
  fold fluorescence: 4.53 (inactive)

## CCCCC[C@H](O)/C=C/C=C\CCCCCCCC(=O)O
[2]
  survival: 87.8 (inactive)
[5]; [10]
  fold change: 0.929 (inactive)
[5]; [11]
  fold change: 1.14
[5]; [12]
  cell count: 5740
[5]; [13]
  cell count: 6180
[6]
  fold fluorescence: 6.42 [at 1 µM] (inactive)

## CO[C@H]1O[C@@H]2O[C@]3(C)CC[C@@H]4[C@@H](C)CC[C@H]([C@H]1C)[C@]24OO3
[5]; [10]
  fold change: 0.984 (inactive)
[5]; [11]
  fold change: 1.93
[5]; [12]
  cell count: 9680
[5]; [13]
  cell count: 9830
[8]
  outcome: inactive
[9]
  z-score: -0.71 (inactive)
